Molecules are shown by their SMILES.

The subject of this experiment is Vero E6 infected with SARS-CoV-2. The experiment is described as follows: SARS-CoV-2 infection rate relative to infected DMSO; higher = more infection, active = 60 or less. The conditions noted are these: 24 h.
For the compound `O=c1cc(N2CCOCC2)oc2c(-c3cccc4c3sc3ccccc34)cccc12` (0.833333 µM), the SARS-CoV-2 infection rate is 68% (inactive). The value for `C[C@@H](O)[C@H]1C(=O)N2C(C(=O)O)=C(SCCNC=N)C[C@H]12` [imipenem] (10 µM) was 114% (inactive); that for `O=C(O)c1cc(/N=N/c2ccc(O)c(C(=O)O)c2)ccc1O` [olsalazine] (10 µM) was 104% (inactive); that for `CC(=O)OCC(=O)[C@@]1(OC(C)=O)[C@@H](C)C[C@H]2[C@@H]3C[C@H](F)C4=CC(=O)C=C[C@]4(C)[C@@]3(F)[C@@H](O)C[C@@]21C` [diflorasone-diacetate] (10 µM) was 113% (inactive). On to `O=C(NOCCO)c1cc(CN2OCCCC2=O)c(F)c(F)c1Nc1ccc(I)cc1F` (0.833333 µM), for which the SARS-CoV-2 infection rate is 96.5% (inactive).

As for `CC(C)(C)NC(=O)[C@@H]1CN(Cc2cccnc2)CCN1C[C@@H](O)C[C@@H](Cc1ccccc1)C(=O)N[C@H]1c2ccccc2C[C@H]1O` [indinavir] (10 µM), the SARS-CoV-2 infection rate was 110% (inactive). `CCCCOc1ccc(OCCCN2CCOCC2)cc1` [pramoxine] (10 µM): the SARS-CoV-2 infection rate is 106% (inactive). In the case of `COc1cc(OC)c(C(=O)CCCCN2CCC3(CC2)NC(=O)NC3=O)cc1NS(=O)(=O)c1ccc(C(F)(F)F)cc1` (10 µM), the SARS-CoV-2 infection rate was 93% (inactive). Consider `CCn1cc(C(=O)O)c(=O)c2ccc(C)nc21` [nalidixic-acid] (10 µM), for which the SARS-CoV-2 infection rate was 106% (inactive). For `Oc1ccc(Cl)cc1Cc1cc(Cl)ccc1O` [dichlorophen] (10 µM), the SARS-CoV-2 infection rate was 99.5% (inactive).

Regarding `CC(=O)Nc1nnc(S(N)(=O)=O)s1` [acetazolamide] (10 µM), the SARS-CoV-2 infection rate is 85.5% (inactive).

The record behind these values is the supplement of paper PMC13380429.
